{
  "source": "PubChem BioAssay AID624297",
  "about": "(National Center for Advancing Translational Sciences (NCATS), 2012)",
  "note": "In all, about 340,000 compounds went through this assay and about 6,200 (1.8%) were called active. About 10% were inconclusive and are not listed. The full list was thinned out, with actives kept by preference. Unmarked numbers belong to inactive results. Calls follow the shape of the dose curve; as a rule, active = well fitted activation curve with a large enough effect; inconclusive = small, poorly fitted or top-dose-only effect; inactive = no such curve, though single readings can be large or run the other way. Potency is read from the fitted curve at half-maximal effect.",
  "data": [
    {"experiment": "A quantitative high throughput screen for small molecules that induce DNA re-replication in SW480 colon adenocarcinoma cells; also: nearly all actives have a fitted effect of over 55% in size; as to re-replication activation: % of control where 0% means no effect.", "details": "Hoechst DNA content imaging, 48 h; series mostly up to 46.1 µM; re-replication activation: at the top concentration", "in_short": "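First, 250 cells per well were seeded. Next, compound or vehicle (23 nL) was pinned in, plates sat 48 hr at 37 C. Finally Hoechst was added for 40 min before fluorescence scanning.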", "values": [
      {"molecule": "COc1ccccc1C(=O)NCC(=O)OCC(=O)NNC(=O)c1ccc(Br)cc1", "re-replication activation": "0.282%"},
      {"molecule": "CCC(=O)c1ccc(OCC(=O)Nc2ccc3nc(C)sc3c2)cc1", "re-replication activation": "-12.9%"},
      {"molecule": "CCCCN(C(=O)c1cccc(N2C(=O)c3ccccc3C2=O)c1)c1c(N)n(CCCC)c(=O)[nH]c1=O", "re-replication activation": "-14.2%"},
      {"molecule": "CC(C)(C)n1cnnc1Sc1ccc([N+](=O)[O-])cn1", "Potency": "18.4 µM (active)"},
      {"molecule": "COc1cc(NC(=O)c2[nH]cnc2C(N)=O)cc(C(=O)Nc2cccc(C(F)(F)F)c2)c1", "re-replication activation": "-13.5%"},
      {"molecule": "O=C1CN(C(=O)COC(=O)/C=C/c2ccc(F)cc2)c2ccccc2N1", "re-replication activation": "-5.6%"},
      {"molecule": "CC(C)(C)OC(=O)C[C@H]1C/C=C\\C[C@@H](CC(=O)N[C@H](CO)Cc2ccccc2)C(=O)NC[C@@H](c2ccccc2)OC1=O", "re-replication activation": "-9.13%"},
      {"molecule": "COc1ccccc1NC(=O)C1CCCN1S(=O)(=O)c1ccc(Cl)cc1", "note": "(configuration not stated)", "re-replication activation": "12%"},
      {"molecule": "O=C(Nc1cccc2cccnc12)c1cccc(Cl)c1", "re-replication activation": "-5.9%"},
      {"molecule": "COc1ccc(-c2csc(NC3OC(=O)c4ccccc43)n2)cc1", "note": "(configuration not stated)", "re-replication activation": "81.4%"},
      {"molecule": "CCCCNC1(C#N)CCN(Cc2ccccc2)CC1", "re-replication activation": "-1.42%"},
      {"molecule": "Cn1cncc1C#Cc1c(-c2ccsc2)sc2ccccc12", "re-replication activation": "4.17%"},
      {"molecule": "Nc1nonc1-n1nnc(C(=O)N/N=C/c2ccccc2O)c1CN1CCCC1", "re-replication activation": "-5.57%"},
      {"molecule": "Cc1ccsc1C(=O)N/N=C/c1ccc([N+](=O)[O-])cc1", "re-replication activation": "-5%"},
      {"molecule": "C(=N/Nc1cc(N2CCOCC2)nc(N2CCOCC2)n1)/c1ccccc1", "Potency": "5.8 µM (active)"},
      {"molecule": "Cc1cc(Nc2cc(N3CCN(C)CC3)nc(Sc3ccc(NC(=O)C4CC4)cc3)n2)n[nH]1", "Potency": "0.259 µM (active)"},
      {"molecule": "O=S(=O)(Cc1ccc(Cl)cc1Cl)c1ccc(Cl)cc1", "Potency": "1.3 µM (active)"},
      {"molecule": "COc1ccccc1N1CCN(C(=O)c2cc(=O)c3cc(C)ccc3o2)CC1", "re-replication activation": "21.2%"},
      {"molecule": "Cc1ccc(C(=O)Nc2ccn(C)n2)cc1", "Potency": "18.4 µM (active)"},
      {"molecule": "CCN1CCN(C(=O)CSc2ccc(C)cc2)CC1", "re-replication activation": "-1.89%"},
      {"molecule": "CN(C)/C=C/C(=O)c1cnc2sccn2c1=O", "re-replication activation": "-1.67%"},
      {"molecule": "C[C@H](O)[C@@H]1C(=O)N2CCc3ccc(N4CCOCC4)cc3[C@@H]2C[C@@H]1N(C)C(=O)C(C)(C)C", "re-replication activation": "0.113% [at 9.22 µM]"},
      {"molecule": "FC(F)(F)c1nnc2c3ccccc3c(Cl)nn12", "Potency": "2.59 µM (active)"},
      {"molecule": "Fc1ccccc1CCNc1nnnn1-c1ccccc1", "re-replication activation": "8.82%"},
      {"molecule": "COc1ccc(/C=N/NC(=O)c2cc(-c3cccc(C)c3)nc3ccccc23)cc1O", "re-replication activation": "-2.6%"},
      {"molecule": "Cn1cc(C(=O)c2ccc(Cl)cc2Cl)cc1C(=O)NN", "re-replication activation": "-5.57%"},
      {"molecule": "COc1ccc(/C=C/C(=O)Nc2ccc(C)cc2)cc1S(=O)(=O)N1CCOCC1", "re-replication activation": "-2.91%"},
      {"molecule": "NS(=O)(=O)c1ccc(NC(=O)COC(=O)c2cc3ccccc3oc2=O)cc1", "re-replication activation": "1.13%"},
      {"molecule": "CC(=O)Nc1ccc(NC(=O)COc2ncnc3ccccc23)cc1", "re-replication activation": "-0.239%"},
      {"molecule": "COc1cc2[nH]c(O)c(C=O)c2cc1OC", "re-replication activation": "-6.01%"},
      {"molecule": "Cc1ccc2nc(-c3cccnc3)c(NC3CCCC3)n2c1", "re-replication activation": "-5.41%"},
      {"molecule": "Cc1ccc(S(=O)(=O)N2[C@@H](c3cccc4ccccc34)C(C(=O)O)=C[C@H]2C(C)(C)C)cc1", "re-replication activation": "-25.3% [at 9.22 µM]"},
      {"molecule": "CCOc1cc(-c2cc(-c3ccc(NC(C)=O)cc3)nc(N)c2C#N)ccc1O", "re-replication activation": "15.1%"},
      {"molecule": "O=C(c1cccc(S(=O)(=O)N2CCCCCC2)c1)N1CCN(Cc2ccccc2)CC1", "re-replication activation": "-17.1%"},
      {"molecule": "CCOc1ccc2nc(NCCNS(=O)(=O)c3ccccc3)c(C#N)cc2c1", "Potency": "18.4 µM (active)"},
      {"molecule": "Cc1ccc(NC(=O)c2cc3ccccc3o2)cc1", "re-replication activation": "5.51%"},
      {"molecule": "COc1ccc(CCN2CC(C(=O)OCC(=O)NCc3ccccc3Cl)CC2=O)cc1OC", "note": "(configuration not stated)", "re-replication activation": "-14.7%"},
      {"molecule": "Cc1ccccc1NC(=O)c1cc(S(=O)(=O)Nc2cccc(C(=O)O)c2)ccc1Cl", "re-replication activation": "-6.95%"},
      {"molecule": "NC(=O)C1CCN(C(=O)c2cc(S(=O)(=O)N3CCN(c4ccccc4)CC3)ccc2Cl)CC1", "re-replication activation": "-14.1%"},
      {"molecule": "CC(C)(C)OC(=O)CNC(=O)c1[nH]cnc1C(=O)N[C@@H](CCCCN)C(=O)OC(C)(C)C", "re-replication activation": "-0.556%"},
      {"molecule": "CCOC(=O)C1=C(C)c2ccccc2OC1C(=O)OCC", "note": "(configuration not stated)", "re-replication activation": "1.25%"},
      {"molecule": "Cc1noc(C)c1NC(=O)Nc1ccc2c(c1)C(=O)N([C@H](C)CO)C[C@H](C)[C@@H](CN(C)C(=O)Nc1ccccc1)O2", "re-replication activation": "-0.626%"},
      {"molecule": "CN(C)CCCn1c(N)c(C#N)c2nc(C#N)c(C#N)nc21", "Potency": "16.4 µM (active)"},
      {"molecule": "COc1cc(S(=O)(=O)N2CCN(C(=O)C3CC3)CC2)ccc1NC(C)=O", "re-replication activation": "1.84%"},
      {"molecule": "CCC(CO)Oc1cc(NCc2ccccc2)c2ncn(C3CCCC3)c2c1", "note": "(configuration not stated)", "re-replication activation": "5.67%"},
      {"molecule": "Cc1c(/C=N\\NC(=O)c2cc3ccccc3o2)c2ccccc2n1C", "Potency": "9.2 µM (active)"},
      {"molecule": "COc1ccc(C2NC(=O)N(C)C(C)=C2[N+](=O)[O-])cc1", "note": "(configuration not stated)", "re-replication activation": "3.98%"},
      {"molecule": "CCn1nc(C(=O)NNS(=O)(=O)c2cc(/C=C/C(=O)O)cc(OC)c2OC)c2ccccc2c1=O", "re-replication activation": "-4.81%"},
      {"molecule": "CCCSC(=S)NC1CCS(=O)(=O)C1", "note": "(configuration not stated)", "Potency": "16.4 µM (active)"},
      {"molecule": "O=C(NCC(c1cccs1)N1CCOCC1)c1cc(-c2ccccn2)nc2ccccc12", "note": "(configuration not stated)", "re-replication activation": "1.98%"},
      {"molecule": "COc1cccc(NC(=O)C2c3cc(OC)c(OC)cc3C(=O)N(C)C2c2cccnc2)c1", "note": "(configuration not stated)", "re-replication activation": "2.23%"},
      {"molecule": "O=C(/C=C/c1ccc([N+](=O)[O-])o1)NNC(=O)c1ccc(F)cc1", "Potency": "3.66 µM (active)"},
      {"molecule": "COc1cccc(CNC(=O)C(=O)NCCC2CCCCN2S(=O)(=O)c2ccc(C)cc2)c1", "note": "(configuration not stated)", "Potency": "15.8 µM (active)"},
      {"molecule": "O=C(NCc1cccs1)c1cc(-c2ccccn2)nc2ccc(Br)cc12", "re-replication activation": "5.04%"},
      {"molecule": "Oc1ccc(Br)cc1C=Nc1ccc2[nH]ncc2c1", "re-replication activation": "-0.677%"},
      {"molecule": "COc1ccc(C(=O)OCc2cc(=O)n3ccsc3n2)cc1F", "re-replication activation": "-5.06%"},
      {"molecule": "COc1ccc(C(CNC(=O)c2cc(S(=O)(=O)Nc3cccc(C)c3)ccc2C)N2CCCC2)cc1", "note": "(configuration not stated)", "re-replication activation": "12.7%"},
      {"molecule": "CCN1CCN(CCNC(=O)c2ccc(/C=C3/Sc4ccccc4N(Cc4cccc(C)c4)C3=O)cc2)CC1", "Potency": "20.6 µM (active)"},
      {"molecule": "CC1(C)C[C@H]2C3=CCC4[C@@]5(C)CC[C@H](O)[C@](C)(CO)C5CC[C@@]4(C)[C@]3(C)C[C@@H](O)[C@@]2(CO)[C@@H](O)[C@@H]1O", "note": "(some centres not stated)", "re-replication activation": "6.13%"},
      {"molecule": "O=C(COc1ccc([N+](=O)[O-])cc1Cl)Nc1ccc2[nH]c(=O)[nH]c2c1", "re-replication activation": "-3.8%"},
      {"molecule": "CC(=O)CSc1nc(CCc2ccccc2)c(C#N)c(=O)[nH]1", "re-replication activation": "4.33% [at 1.84 µM]"},
      {"molecule": "CCC1=Nc2cc(C(=O)NCCCN3CCOCC3)ccc2Sc2ccc(Br)cc21", "re-replication activation": "14.9%"}
    ]}
  ]
}
